Measurements taken from PubChem BioAssay (Tox21).
Where “and” joins values, the source holds several entries; their conditions need not be identical. Equal values may be shown once. Calls of active or inactive are those of the source. Where a call stands in place of a potency, no number is given. Calls follow the shape of the dose curve; as a rule, active = well fitted curve in the direction sought with a large enough effect in the signal ratio in the repeat runs (not every such curve was filed as active); inconclusive = weak or mixed curves, or effect the other way; inactive = no such curve, though single readings can be large or run the other way; the % refers to the signal ratio.

Each compound was assayed against Estrogen receptor (Homo sapiens) (UniProt P03372) (assay: qHTS assay to identify small molecule antagonists of the estrogen receptor alpha (ER-alpha) signaling pathway (AID 743069)). Conditions: HEK293 ER-alpha-UAS-bla, beta-lactamase ratio, antagonist mode; series mostly up to 69.4 µM.
Chain of Estrogen receptor (Homo sapiens) (P03372 whole entry, looked up): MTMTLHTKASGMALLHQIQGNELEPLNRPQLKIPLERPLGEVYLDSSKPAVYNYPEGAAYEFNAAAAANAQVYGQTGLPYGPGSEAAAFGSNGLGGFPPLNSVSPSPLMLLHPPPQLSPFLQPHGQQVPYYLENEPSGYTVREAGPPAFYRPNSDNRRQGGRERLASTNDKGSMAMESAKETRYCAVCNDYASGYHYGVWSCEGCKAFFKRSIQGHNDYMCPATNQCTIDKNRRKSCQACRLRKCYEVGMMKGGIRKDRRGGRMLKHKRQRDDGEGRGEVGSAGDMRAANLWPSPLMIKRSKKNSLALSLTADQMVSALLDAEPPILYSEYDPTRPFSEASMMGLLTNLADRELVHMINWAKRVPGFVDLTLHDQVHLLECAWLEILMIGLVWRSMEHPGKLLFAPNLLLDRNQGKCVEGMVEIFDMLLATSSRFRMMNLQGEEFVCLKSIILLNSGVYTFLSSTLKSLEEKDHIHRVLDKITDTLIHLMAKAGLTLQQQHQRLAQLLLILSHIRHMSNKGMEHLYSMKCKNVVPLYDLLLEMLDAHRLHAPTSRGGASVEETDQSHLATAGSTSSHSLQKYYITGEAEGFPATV
Text: National Center for Advancing Translational Sciences [NCATS]
NIH Chemical Genomics Center [NCGC]
U.S. Environmental Protection Agency [EPA]
National Institutes of Environmental Health Sciences [NIEHS]
National Toxicology Program [NTP]
U.S. Food and Drug Administration [FDA]
Estrogen receptor (ER), a nuclear hormone receptor, plays an important role in development, metabolic homeostasis and reproduction. Two subtypes of ER, ER-alpha and ER-beta have similar expression patterns with some uniqueness in both types. Endocrine disrupting chemicals (EDCs) and their interactions with steroid hormone receptors like ER causes disruption of normal endocrine function. To identify the compounds that inhibit ER signaling, an ER-alpha-UAS-bla GripTiteTM cell line (Invitrogen, Carlsbad, CA, USA) containing a beta-lactamase reporter gene under the control of an Upstream Activator Sequence (UAS) stably integrated into HEK293 cells was used to screen the Tox21 10K compound library.
Tox21 Assay Protocol Summary:
ER-alpha-bla cells were cultured in assay medium containing 2% charcoal stripped FBS overnight in the culture flasks before the assay was performed. The cells were dispensed at 5,000 cells/5 uL of assay medium per well into black wall/clear-bottom 1536-well plates using a Multidrop Combi (ThermoFisher Scientific, Waltham, MA) dispenser. After the assay plates were incubated at a 37C and 5% CO2 for 4 hr, 23 nL of compounds dissolved in DMSO, positive controls or DMSO only was transferred to the assay plate by a Pintool station (Kalypsys, San Diego, CA), followed by addition of 1 uL of 17beta-estradiol in assay medium using a Flying Reagent Dispenser (Aurora Discovery, San Diego, CA). The plates were incubated at 37C and 5% CO2 for 18 hr. Then 1 uL of LiveBLAzerTM B/G FRET substrate was added using a Flying Reagent Dispenser, the plates were incubated at room temperature for 2 hours, and fluorescence intensity was measured by an Envision plate reader (PerkinElmer, Shelton, CT).
Potency is read from the fitted curve at half-maximal effect.

| Compound | Potency |
| --- | --- |
| CC(C)=CC1C(C(=O)OCc2cccc(Oc3ccccc3)c2)C1(C)C (stereo not given) | inactive |
| O=NN1CCOCC1 | inactive |
| N#Cc1cccnc1 | inactive |
| OC(c1ccc(Cl)cc1)(c1cncnc1)c1ccccc1Cl (stereo not given) | 54.9 µM [inconclusive] (active) |
| CCCCOCC1CO1 (stereo not given) | inactive |
| N#Cc1nn(-c2c(Cl)cc(C(F)(F)F)cc2Cl)c(N)c1S(=O)C(F)(F)F (stereo not given) | 17.5 µM [inconclusive] (active) |
| CC(C)(C#N)N=NC(C)(C)C#N | inactive |
| CCCCCCCCCc1ccc(O)cc1 | inactive |
| Oc1ccc(Cl)cc1Cl | inactive |
| O=[N+]([O-])/N=C1\NCCN1Cc1ccc(Cl)nc1 | inactive |
| O=C(O)c1nn(Cc2ccc(Cl)cc2Cl)c2ccccc12 | inactive |
| COP(=S)(OC)Oc1ccc(S(=O)(=O)N(C)C)cc1 | inactive |
| CC(C)COC(=O)c1ccccc1C(=O)OCC(C)C | inactive |
| CNC(=S)S | inactive |
| N#Cc1c(Cl)c(Cl)c(Cl)c(C#N)c1Cl | 3.4 µM [inconclusive] (active) |
| CC[n+]1c(-c2ccccc2)c2cc(N)ccc2c2ccc(N)cc21 | 26.8 µM [inconclusive] (active) and 30.8 µM [inconclusive] (active) |
| CN(C)P(=O)(N(C)C)N(C)C | inactive |
| CCC/C=N/O | inactive |
| CCOP(=S)(OCC)SCSC(C)(C)C | inactive |
| Clc1ccc(C(Cl)(Cl)Cl)cc1 | inactive |

| Compound | Potency |
| --- | --- |
| Clc1cccc(C(Cl)(Cl)Cl)n1 | inactive |
| CCOS(=O)(=O)OCC | inactive |
| CCCCC(C#N)(Cn1cncn1)c1ccc(Cl)cc1 (stereo not given) | inactive |
| CCC[CH2][Sn]([Cl])([Cl])[CH2]CCC | 786 nM [inconclusive] (active) and 692 nM [inconclusive] (active) |
| CC(C)(c1ccccc1)c1ccc(O)c(C(C)(C)c2ccccc2)c1 | inactive |
| Cc1ccc(N=CN(C)C=Nc2ccc(C)cc2C)c(C)c1 | inactive |
| c1ccc2c(c1)Nc1ccccc1S2 | inactive |
| CC(C)Nc1nc(Cl)nc(NC(C)C)n1 | inactive |
| ClCc1ccccn1 | inactive |
| CSc1nc(NC(C)C)nc(NC(C)C)n1 | inactive |
| CC(C)(c1ccccc1)c1ccc(O)cc1 | 24.3 µM [inhibitor] (active) |
| C[C@]12CCC(=O)C=C1CC[C@@H]1[C@@H]2CC[C@@]2(C)[C@H]1CC[C@]2(C)O | inactive |
| O=C(O)CF | inactive |
| Nc1ccc2ccccc2c1 | inactive |
| CCCCCCCCCCCCCl | inactive |
| CNC(=O)Oc1cccc2c1OC(C)(C)C2 | inactive |
| CCCCOCCOC(C)=O | inactive |
| CC1(C)C(C(=O)OC(C#N)c2cccc(Oc3ccccc3)c2)C1(C)C (stereo not given) | inactive |
| CCOC(=O)c1ccccc1N | inactive |
| COc1ccc(C=O)cc1OC | inactive |
